Compound activity from PubChem BioAssay.
In the library only some 1.6% were active in any assay of this set; here they are far more common.
CCHF vOTU inh – blocks the CCHF virus ovarian tumor domain protease; CCHFV vOTU protease, Pep-AMC fluorescence; inhibition, % at 11.5 µM; 370,000 compounds, 0.55% hits; AID 651958; in the data active means inhibition above about 30%; further: 0% = vehicle wells with enzyme and 100% = no enzyme wells
Sa RN4220 lethal – S. aureus RN4220 growth inhibition; OD600, 16 h; inhibition, % (no concentration beside the values); 330,000 compounds, 0.33% hits; AID 1259311; in the data active means inhibition above about 85%;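 further: plate controls were untreated cells for no effect and reference antibiotic for full effect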
BJeLR lethal – BJeLR cell viability loss. BJeLR (HRASV12) viability, CellTiter-Glo ATP luminescence, 48 h. inhibition, % (no concentration beside the values). 300,000 compounds, 0.17% hits. AID 1554; in the data active means inhibition above about 50%
ugtP null kill – growth inhibition of S. aureus ugtP deletion strain. 330,000 compounds, 0.54% hits. growth inhibition, % (concentration not given with the values). S. aureus RN4220 ugtP deletion, OD600 growth, 16 h; in the data active means growth inhibition above about 68%;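 further: plate controls were untreated wells for no effect and antibiotic for full effect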
PfHsp40 rescue – rescue of PfHsp40-mediated yeast toxicity; S. cerevisiae expressing PfHsp40, growth rescue, ATP luminescence; growth rescue, % at 12.5 µM; 340,000 compounds, 0.68% hits; in the data active means growth rescue above about 28%, passing the limit was not always enough;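 further: yeast W303a lacking pdr1 and pdr3 grown in galactose medium; growth measured after three days at 30 °C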
* hit, by the source's call; u = inconclusive; x = not tested or not shown; + = active, no number.

SMILES | CCHF vOTU inh | Sa RN4220 lethal | BJeLR lethal | ugtP null kill | PfHsp40 rescue
COC(=O)C(Cc1ccccc1)NC(=O)OC1C(=O)c2ccc(OC)cc2OC1c1ccc2c(c1)OCO2 (stereo not drawn) | x | 19.5 | x | 9.2 | x
CN(c1ccccc1)c1nc(N2CCCC2)nc(-n2ccnc2)n1 | 9.5 | -8.9 | 4.1 | 1.4 | 392.9*
N#Cc1nc(-c2cccs2)oc1NCCc1ccccc1 | -199.7 | -2.9 | 5.0 | -0.8 | 105.7*
Nc1c(-c2ccccc2)nc(Cl)nc1-c1ccccc1 | -178.9 | 1.6 | 7.4 | 8.0 | 0.3
CN(N=Cc1ccc(Cl)cc1)c1ncc(Cl)cc1C(F)(F)F | x | -10.7 | x | 97.8* | x
C/C(=N\NC(=O)c1ccccc1Cl)c1c(O)n(C2CCCCC2)c(=O)[nH]c1=O | 23.5 | 8.6 | 7.5 | -4.9 | -1.2
CC(=NNC(=O)c1c[nH]c2ccccc12)c1ccc(C)o1 | x | -2.8 | x | -9.4 | x
CCOC(=O)c1c(N2C(=O)CC(Sc3ccccc3C(=O)O)C2=O)sc2c1CCCC2 (stereo not drawn) | 15.4 | 3.5 | 6.0 | 4.4 | 41.0*
CN1c2ccccc2C(O)=C(C(=O)Nc2ccccc2)S1(=O)=O | 8.5 | x | 2.4 | x | -0.1
CCC(=O)c1c(O)n(C2CCCCCC2)c(=O)[nH]c1=O | -6.4 | 10.4 | 3.9 | 5.5 | 80.7*
CCC1OC(=O)C(C)C(OC2C[C@@](C)(OC)C(O)C(C)O2)C(C)C(OC2OC(C)CC(N(C)C)C2O)[C@](C)(O)CC(C)C(=NOCOCCOC)C(C)C(O)[C@]1(C)O (stereo partly drawn) | x | 99.8* | x | 100.1* | x
CCCc1ccc(-c2cc(NC(=O)Cc3c(C)[nH]c4ccccc34)ccc2Nc2cccnc2)cc1 | 11.5 | x | x | x | x
Nc1nnc(CCS(=O)(=O)c2cc(Cl)ccc2Cl)s1 | -1.3 | -4.9 | 1.2 | -3.1 | -0.7
CCc1c(C2(O)CCCCC2)[nH]c2ccc(C(F)(F)F)cc12 | 3.5 | x | 11.0 | x | 351.1*
Cc1[nH]n(-c2ccccc2)c(=O)c1/C=N/Nc1nncc(-c2ccccc2)n1 | -1.6 | x | 57.2* | x | 262.1*
N#C/C(=C(/O)COc1ccccc1)c1nnc2n1CCCCC2 | 16.5 | 1.3 | 13.2 | 3.9 | 31.1*
C=C1CCN(C(CC(C)C)C(=O)NCc2ccco2)S(=O)(=O)c2ccccc21 (stereo not drawn) | x | 6.7 | x | -1.2 | x
COC(=O)[C@]1(Cc2ccccc2)N[C@H](CN(C)C(=O)Nc2ccc(F)cc2)[C@@H]2C(=O)N(Cc3ccccc3)C(=O)[C@@H]21 | 23.1 | -1.7 | x | -4.3 | 0.8
Cc1cc([N+](=O)[O-])c2ccccc2[n+]1[O-] | x | 8.0 | 39.8 | 76.6 | 126.6*
Oc1c(I)cc(I)c2cccnc12 | 10.6 | 95.5* | 3.8 | 95.8* | u
Cc1c(O)cc2n(c1=O)-c1ccccc1C2(C)C | -6.1 | -6.7 | 2.3 | -2.7 | 1.6
Cc1nc2c(-c3ccc(Cl)cc3)c(C)[nH]n2c(=O)c1Cc1ccccc1 | -4.4 | 99.7* | 15.1 | 99.6* | x
N#Cc1c(Nc2ccccc2)[n+]([O-])c2ccc(Cl)cc2[n+]1[O-] | 20.1 | x | x | x | 68.7*
CC(=O)Nc1ccc(C(=O)NN=Cc2ccncc2)cc1 | x | -0.6 | x | 0.7 | x
CC(=NO)C(=O)NCCCNCCCN(C)C | x | 2.3 | x | 8.8 | x
SMILES | CCHF vOTU inh | Sa RN4220 lethal | BJeLR lethal | ugtP null kill | PfHsp40 rescue
C[C@]12CCC3c4ccc(O)cc4CCC3C1CC(O)C2OC1OC(C(=O)O)C(O)C(O)C1O (stereo partly drawn) | x | 7.7 | x | -0.7 | x
CN(C)c1ccc(C(=O)c2ccc(O)cc2O)cc1 | 3.9 | 1.2 | -10.7 | -2.9 | 5.3
COc1ccc(C=N/N=C2/NC(=O)C(CC(=O)O)S2)cc1OCc1ccccc1Cl (stereo not drawn) | x | 3.6 | x | 0.0 | x
COc1ccc(C=Nn2cnc3c([nH]c4ccccc43)c2=O)cc1COc1ccccn1 | x | -9.2 | x | 4.9 | x
Nc1c(C(=O)Nc2nc3ccccc3s2)sc2nc(-c3cccs3)ccc12 | x | 79.7 | 10.8 | 99.3* | -1.0
c1ccc(-c2nc3nonc3nc2-c2ccccc2)cc1 | 16.0 | 97.4* | -1.3 | 98.3* | 13.1
C#CCOCCOCCOCCNc1nc(N2CCN(C(=O)C(Cc3ccc(O)cc3)n3cc(C(N)C(C)CC)nn3)CC2)nc(N2CCN(C(=O)C(C(C)CC)n3cc(C(N)COC(=O)C(F)(F)F)nn3)CC2)n1 (stereo not drawn) | x | 5.8 | x | 4.7 | x
O=C1c2ccccc2NC(c2ccc(-c3cccc([N+](=O)[O-])c3)o2)N1O (stereo not drawn) | -4.4 | -7.2 | 5.3 | -25.4 | 232.7*
CCCN1C=CC(=C2C(=O)c3ccccc3C2=O)C=C1 | 4.2 | 4.4 | 68.0* | -0.1 | -0.6
COc1ccc(CC(=O)NN=Cc2cccnc2)cc1OC | x | 4.3 | x | 7.8 | x
O=C(O)c1ccc(CN2C(=O)c3cccc4c([N+](=O)[O-])ccc(c34)C2=O)cc1 | x | 45.9 | 72.9* | 97.1* | -1.6
O=C(C[n+]1cccc(Br)c1)c1ccc(-c2ccccc2)cc1 | -3.0 | -1.2 | 3.5 | 1.9 | 54.3*
CC(C)(C)C(=O)NC(=S)NNC(=O)c1sc2ccccc2c1Cl | x | 93.9* | 16.2 | 97.4* | u
O=C(Cc1ccc(Cl)cc1)Nc1ncc([N+](=O)[O-])s1 | 4.2 | 29.8 | 41.1 | 14.7 | -1.2
NC(N)=NS(=O)(=O)c1ccc(NC(=S)NC(=O)c2ccccc2)cc1 | -1.4 | 92.7 | 8.5 | + | 5.6
Cc1cc(C)c2sc(NNC(=O)c3ccc(S(=O)(=O)N4CCc5ccccc5C4)cc3)nc2c1 | 25.5 | 25.2 | 11.3 | 28.0 | 364.4*
O=C(NCc1cccs1)C1CCN(S(=O)(=O)N2CCCC2)CC1 | -22.3 | 4.0 | 3.2 | 11.0 | 32.6*
CC(=NO)c1noc(C)c1C(=O)Nc1nccs1 | x | 1.9 | x | -5.2 | x
O=C(CNC(=O)c1ccc(S(=O)(=O)N2CCCC2)cc1)NN=Cc1ccco1 | x | 2.5 | x | 7.4 | x
O=C(NN=Cc1ccncc1)c1nc2ccccc2c(=O)[nH]1 | x | -0.2 | x | 1.5 | x
O=C(Nc1ccccc1SC(=O)c1ccccc1)c1ccccc1 | -2.8 | x | x | x | x
Fc1ccc(Cc2nnc(-c3cccs3)o2)cc1 | 2.1 | 1.7 | 3.5 | 0.8 | 1.1
COc1ccc(-c2coc3c(C)c4oc(=O)c(CC(=O)O)c(C)c4cc23)cc1 | -7.0 | 92.8* | 21.3 | 100.2* | -0.3
CSc1ccc(Cl)c(C(=O)NCCOc2cc(C(C)C)ccc2C)c1 | 10.2 | 96.3* | -2.1 | 97.3* | 3.4
O=S(=O)(c1ccc(NC(=S)NCc2cccnc2)cc1)N1CCCCC1 | -14.9 | 3.9 | 62.3* | 3.6 | 0.9
SMILES | CCHF vOTU inh | Sa RN4220 lethal | BJeLR lethal | ugtP null kill | PfHsp40 rescue
O=C(Nc1nnc(-c2ccccc2Cl)o1)c1ccco1 | 0.8 | 8.8 | 5.3 | -12.4 | 0.7
O=C(Nc1ccc(Cl)cn1)c1cccc(S(=O)(=O)N2CCCCC2)c1 | -11.4 | 2.9 | -14.1 | -1.2 | 70.4*
CC(CCC1CC(C)OC1=O)=NNC(N)=S (stereo not drawn) | x | -0.7 | x | -1.4 | x
O=C(COc1ccc(Cl)cc1)Nc1ncc([N+](=O)[O-])s1 | 15.2 | 100.0* | 11.7 | 98.3* | -0.2
CC1=C(C#N)C2C(C1=NO)C2(C)C (stereo not drawn) | x | 2.6 | x | 7.0 | x
O=C(CCSc1nnc(-c2ccncc2)o1)Nc1ccc(Cl)cc1 | 6.1 | 3.7 | -1.7 | -0.4 | 197.0*
C=CCn1c(CSc2ccccc2[N+](=O)[O-])n[nH]c1=S | 3.9 | 3.4 | 5.9 | -3.0 | -0.3
